Measured values published in PubChem BioAssay (Tox21).
Inconclusive results are not listed. The source made the active and inactive calls. Unless noted, the call rests on the fitted dose curve.

Tests used:
[1] = qHTS assay to identify small molecule agonists of the peroxisome proliferator-activated receptor delta (PPARd) signaling pathway - cell viability counter screen (AID 743211; active means well fitted curve in the direction sought with a large enough effect in the repeat runs; an effect the other way counts as inactive or inconclusive; further: nearly all actives have a fitted effect of over 55% in size)
Procedure, shortened: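 Viability was measured as CellTiter-Glo luminescence (30 min, room temperature) in the same wells as the beta-lactamase readout. GeneBLAzer PPARd UAS-bla HEK293H cells received compound after 5 h plating and were incubated 17 h at 37 C.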

[2] = target: Bile acid receptor (Homo sapiens) (UniProt Q96RI1); test: qHTS assay to identify small molecule antagonists of the farnesoid-X-receptor (FXR) signaling pathway (AID 743217; active means well fitted inhibition curve with a large enough effect in the signal ratio in the repeat runs, not every such curve was filed as active; the % refers to the signal ratio)
Chain of Bile acid receptor (Homo sapiens) (Q96RI1 whole entry, looked up): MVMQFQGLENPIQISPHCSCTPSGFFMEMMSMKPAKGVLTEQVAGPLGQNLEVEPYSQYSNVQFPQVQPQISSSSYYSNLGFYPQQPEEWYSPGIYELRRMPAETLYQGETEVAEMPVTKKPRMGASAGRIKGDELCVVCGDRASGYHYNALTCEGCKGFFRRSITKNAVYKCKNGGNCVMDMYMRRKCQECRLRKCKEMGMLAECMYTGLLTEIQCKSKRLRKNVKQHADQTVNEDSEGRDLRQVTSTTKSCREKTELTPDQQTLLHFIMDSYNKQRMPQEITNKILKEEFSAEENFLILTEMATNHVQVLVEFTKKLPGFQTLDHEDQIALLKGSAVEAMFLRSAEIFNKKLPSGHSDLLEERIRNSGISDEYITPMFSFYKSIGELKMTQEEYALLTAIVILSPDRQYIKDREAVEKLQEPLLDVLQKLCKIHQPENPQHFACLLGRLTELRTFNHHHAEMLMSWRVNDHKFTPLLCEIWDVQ
Procedure, shortened: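 In this cell-based antagonist screen, inhibition of CDCA-driven (50 uM final) UAS-beta-lactamase expression in HEK 293T cells was measured by FRET fluorescence following 16 h compound exposure at 37 °C.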

[3] = qHTS assay to identify small molecule agonists of the farnesoid-X-receptor (FXR) signaling pathway - cell viability counter screen (AID 743218; active means well fitted curve in the direction sought with a large enough effect in the repeat runs; an effect the other way counts as inactive or inconclusive; further: nearly all actives have a fitted effect of over 45% in size)
Procedure, shortened: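 After 16 h at 37 C with test compounds, FXR-bla HEK 293T cells were given LiveBLAzer B/G substrate for 2 h at RT and then CellTiter-Glo; luminescence was taken after 30 min.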

[4] = target: Bile acid receptor (Homo sapiens) (UniProt Q96RI1); test: qHTS assay to identify small molecule agonists of the farnesoid-X-receptor (FXR) signaling pathway (AID 743220; active means well fitted activation curve with a large enough effect in the signal ratio in the repeat runs, not every such curve was filed as active; the % refers to the signal ratio)
Procedure, shortened: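 Beta-lactamase reporter under UAS control in GeneBLAzer FXR HEK 293T cells (5000/well) measured with LiveBLAzer FRET substrate after 2 h at room temperature. Compound exposure lasted 16 h at 37C.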

[5] = qHTS assay to identify small molecule antagonists of the farnesoid-X-receptor (FXR) signaling pathway - cell viability counter screen (AID 743221; active means well fitted cell-killing curve with a large enough effect in the repeat runs, not every such curve was filed as active; further: nearly all actives have a fitted effect of over 50% in size)
Procedure, shortened: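 Cytotoxicity counter screen run in the FXR-bla reporter wells: HEK 293T cells exposed to compound with 50 uM (final) chenodeoxycholic acid for 16 h, 37 C, then viability measured by CellTiter-Glo luminescence after 30 min, room temperature.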

[6] = target: Vitamin D3 receptor (Homo sapiens) (UniProt P11473); test: qHTS assay to identify small molecule agonists of the vitamin D receptor (VDR) signaling pathway (AID 743222)
Chain of Vitamin D3 receptor (Homo sapiens) (P11473 whole entry, looked up): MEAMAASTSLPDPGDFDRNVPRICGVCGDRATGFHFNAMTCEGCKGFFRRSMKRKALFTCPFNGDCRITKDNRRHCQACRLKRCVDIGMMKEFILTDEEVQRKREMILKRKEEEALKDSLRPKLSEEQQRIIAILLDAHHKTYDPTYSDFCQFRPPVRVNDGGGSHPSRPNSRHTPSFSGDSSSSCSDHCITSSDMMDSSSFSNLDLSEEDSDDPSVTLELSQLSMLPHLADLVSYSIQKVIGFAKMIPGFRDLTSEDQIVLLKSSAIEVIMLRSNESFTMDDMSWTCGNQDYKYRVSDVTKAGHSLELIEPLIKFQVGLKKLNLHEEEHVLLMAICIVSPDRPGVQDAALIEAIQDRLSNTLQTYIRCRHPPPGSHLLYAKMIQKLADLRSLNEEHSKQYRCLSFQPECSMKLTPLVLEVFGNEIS
Procedure, shortened: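 VDR-bla cells were seeded, left 4 h, treated with compounds in DMSO for 16 h, incubated 2 h at RT with B/G FRET substrate, and read for fluorescence.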

[7] = qHTS assay to identify small molecule agonists of the vitamin D receptor (VDR) signaling pathway - cell viability counter screen (AID 743224; active means well fitted curve in the direction sought with a large enough effect in the repeat runs; an effect the other way counts as inactive or inconclusive; further: series mostly up to about 63 µM; nearly all actives have a fitted effect of over 50% in size)
Procedure, shortened: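 Here cell health was gauged by luminescent ATP detection (CellTiter-Glo, 30 min RT) in VDR-bla cells that had been incubated with test compounds for 16 h at 37C and 5% CO2.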

[8] = qHTS assay to identify small molecule agonists of the NFkB signaling pathway - cell viability counter screen (AID 1159515); further: series mostly up to about 61 µM; nearly all actives have a fitted effect of over 55% in size
Procedure, shortened: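 5 hr compound treatment of NFkB-bla ME-180 cells (2,000/well, seeded overnight beforehand), followed by reporter substrate for 1.5 hr. CellTiter-Glo added afterward; luminescence after 30 min RT.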

[9] = qHTS assay to identify small molecule agonists of the endoplasmic reticulum stress response signaling pathway - cell viability counter screen (AID 1159517);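 further: HeLa cells carrying an ER stress response element beta-lactamase reporter; series mostly up to about 61 µM; nearly all actives have a fitted effect of over 50% in size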
Procedure, shortened: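 HeLa cells carrying an ESRE-driven beta-lactamase reporter receive compound for 5 hr at 37 C. Cell viability is then gauged with CellTiter-Glo by luminescence, 30 min at room temperature.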

[10] = qHTS assay to identify small molecule antagonists of the retinoid-related orphan receptor gamma (ROR-gamma) signaling pathway - cell viability counter screen (AID 1159520; active means well fitted curve in the direction sought with a large enough effect in the repeat runs; an effect the other way counts as inactive or inconclusive; further: nearly all actives have a fitted effect of over 50% in size)
Procedure, shortened: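 Cytotoxicity was read from cellular ATP (CellTiter-Glo luminescence) after 16 hr at 37 C with 1 uM doxycycline induction. The inducer was added 2 hr after compound transfer to Tet-on ROR gamma CHO cells.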

[11] = qHTS assay to identify small molecule agonists of the AP-1 signaling pathway - cell viability counter screen (AID 1159525); further: nearly all actives have a fitted effect of over 55% in size
Procedure, shortened: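 Luminescent ATP readout (Cell Titer Glo, 30 min RT), normalised to DMSO and tetra n-octyl ammonium bromide controls. Cells were ME-180 AP-1-bla in 0.5% dialyzed FBS Opti-MEM, with a 5 h, 37 °C compound exposure.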

[12] = qHTS assay to identify small molecule agonists of the AP-1 signaling pathway (AID 1159526)
[13] = target: Peroxisome proliferator-activated receptor delta (Homo sapiens) (UniProt Q03181); test: qHTS assay to identify small molecule agonists of the peroxisome proliferator-activated receptor delta (PPARd) signaling pathway (AID 743212)
Chain of Peroxisome proliferator-activated receptor delta (Homo sapiens) (Q03181 whole entry, looked up): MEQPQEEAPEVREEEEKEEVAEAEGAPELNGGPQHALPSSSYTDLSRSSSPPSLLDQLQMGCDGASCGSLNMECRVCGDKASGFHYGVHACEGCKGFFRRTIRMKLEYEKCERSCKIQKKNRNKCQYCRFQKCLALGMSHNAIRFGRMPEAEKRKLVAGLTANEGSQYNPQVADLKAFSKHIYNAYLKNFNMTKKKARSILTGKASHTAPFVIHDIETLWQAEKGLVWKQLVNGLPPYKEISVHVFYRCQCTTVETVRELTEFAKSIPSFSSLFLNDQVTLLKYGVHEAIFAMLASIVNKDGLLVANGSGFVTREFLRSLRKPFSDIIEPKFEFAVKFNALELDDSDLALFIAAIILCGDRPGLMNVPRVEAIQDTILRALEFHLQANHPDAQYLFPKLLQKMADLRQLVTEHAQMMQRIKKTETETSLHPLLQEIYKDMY
Procedure, shortened: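 HEK293H PPARd-bla cells; 5 h preincubation 37 C/5% CO2; compound (DMSO) 37 C; LiveBLAzer B/G FRET substrate 2 h RT; fluorescence intensity.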

[14] = qHTS assay to identify small molecule antagonists of the peroxisome proliferator-activated receptor delta (PPARd) signaling pathway - cell viability counter screen (AID 743213; active means well fitted curve in the direction sought with a large enough effect in the repeat runs; an effect the other way counts as inactive or inconclusive; further: nearly all actives have a fitted effect of over 50% in size)
Procedure, shortened: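 HEK293H PPARd UAS-bla cells, 5 h pre-incubation, compound + L165041 300 nM final, 17 h 37 C; B/G FRET substrate 2 h RT; then CellTiter-Glo 30 min RT, luminescence.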

[15] = target: Peroxisome proliferator-activated receptor delta (Homo sapiens) (UniProt Q03181); test: qHTS assay to identify small molecule antagonists of the peroxisome proliferator-activated receptor delta (PPARd) signaling pathway (AID 743215; active means well fitted inhibition curve with a large enough effect in the signal ratio in the repeat runs, not every such curve was filed as active; the % refers to the signal ratio;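 further: cells stimulated with agonist L165041 at 300 nM final during compound exposure; series mostly up to about 62 µM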)
Procedure, shortened: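 With L165041 present at 300 nM final, compounds were incubated 17 h at 37 C on PPARd UAS-bla HEK293H cells. A FRET-based beta-lactamase substrate was then applied for 2 h at room temperature and fluorescence intensity recorded.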

[16] = qHTS assay to identify small molecule antagonists of the vitamin D receptor (VDR) signaling pathway - cell viability counter screen (AID 743225; active means well fitted curve in the direction sought with a large enough effect in the repeat runs; an effect the other way counts as inactive or inconclusive; further: nearly all actives have a fitted effect of over 50% in size)
Procedure, shortened: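 Cytotoxicity counter screen read by CellTiter-Glo luminescence (30 min, room temperature) in the same wells as the VDR-bla antagonist readout. HEK 293T VDR-UAS-bla cells had 16 h at 37C with compound and 3 nM (final) 1-alpha,25-dihydroxyvitamin D3, then 2 h with FRET substrate.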

[17] = target: Nuclear receptor ROR-gamma (Homo sapiens) (UniProt P51449); test: qHTS assay to identify small molecule antagonists of the retinoid-related orphan receptor gamma (ROR-gamma) signaling pathway (AID 1159521; active means well fitted curve in the direction sought with a large enough effect in the repeat runs; an effect the other way counts as inactive or inconclusive)
Procedure, shortened: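 Antagonist read-out: drop in luminescence (ONE-Glo) from an RORE-LUC reporter in CHO cells with doxycycline-inducible ROR-gamma; 2 hr compound pretreatment, 1 uM doxycycline, 16 hr incubation at 37 C.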

[18] = target: Retinoic acid receptor RXR-alpha (Homo sapiens) (UniProt P19793); test: qHTS assay to identify small molecule agonists of the RXR signaling pathway (AID 1159527); further: nearly all actives have a fitted effect of over 35% in size
Chain of Retinoic acid receptor RXR-alpha (Homo sapiens) (P19793 whole entry, looked up): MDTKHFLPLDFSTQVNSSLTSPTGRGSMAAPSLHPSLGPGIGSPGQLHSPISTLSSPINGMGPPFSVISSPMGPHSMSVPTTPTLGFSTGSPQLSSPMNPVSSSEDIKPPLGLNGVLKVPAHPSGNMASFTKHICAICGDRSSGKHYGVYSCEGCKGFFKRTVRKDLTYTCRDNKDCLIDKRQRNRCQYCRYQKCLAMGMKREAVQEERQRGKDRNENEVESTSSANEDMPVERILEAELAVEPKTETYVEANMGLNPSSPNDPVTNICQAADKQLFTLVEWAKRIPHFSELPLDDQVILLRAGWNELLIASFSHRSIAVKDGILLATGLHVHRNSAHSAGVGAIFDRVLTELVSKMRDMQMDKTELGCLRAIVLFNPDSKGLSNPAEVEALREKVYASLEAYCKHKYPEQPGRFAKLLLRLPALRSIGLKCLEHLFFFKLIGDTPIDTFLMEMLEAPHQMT
Procedure, shortened: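 Agonist-mode beta-lactamase reporter assay: HEK 293T RXR-alpha-UAS-bla cells treated 16 hr at 37 C with compounds, 9-cis retinoic acid as positive control. LiveBLAzer FRET substrate, 405 nm excitation, 460/530 nm emission.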

[19] = target: Vitamin D3 receptor (Homo sapiens) (UniProt P11473); test: qHTS assay to identify small molecule antagonists of the vitamin D receptor (VDR) signaling pathway (AID 743223; active means well fitted inhibition curve with a large enough effect in the signal ratio in the repeat runs, not every such curve was filed as active; the % refers to the signal ratio)
Procedure, shortened: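 Antagonist mode: compound added to VDR-bla cells alongside agonist 1alpha,25-dihydroxyvitamin D3 (3 nM final), incubation 16 h at 37C. Read-out is LiveBLAzer FRET fluorescence, 2 h at room temperature.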

[20] = qHTS assay to identify small molecule agonists of the endoplasmic reticulum stress response signaling pathway (AID 1159516; active means well fitted activation curve with a large enough effect in the signal ratio in the repeat runs, not every such curve was filed as active; the % refers to the signal ratio)
Procedure, shortened: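 Reporter HeLa cells (ESRE-beta-lactamase) underwent 5 hr compound incubation at 37 C and 5% CO2 in quantitative HTS format. Detection followed 2 hr of FRET substrate loading at room temperature.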

Measured: Potency

C=CC(=O)OCCCl
not listed: [13] | [14] | [15] | [16] | [17] | [18] | [19] | [20]
inactive: all other assays above

CCCCc1nc(Cl)c(CO)n1Cc1ccc(-c2ccccc2-c2nn[nH]n2)cc1
not listed: [1] | [6] | [19] | [20]
inactive: all other assays above

CCCCCC(=O)OCCc1ccccc1
inactive: [3] | [5] | [6] | [7] | [8] | [9] | [10] | [11] | [12] | [18]

Nc1ccncc1N
not listed: [11] | [14] | [20]
inactive: all other assays above

CC(=O)C1CCCCC1=O (configuration not stated)
not listed: [16] | [20]
inactive: all other assays above

CCCCN(CCC(=O)OCC)C(C)=O
not listed: [2] | [4] | [15] | [18] | [19] | [20]
inactive: all other assays above

FB(F)F
not listed: [11] | [15] | [20]
inactive: all other assays above

COc1cc(C(=O)OC(COCCC(C)C)CN2CCOCC2)cc(OC)c1OC (configuration not stated)
not listed: [11] | [14] | [20]
inactive: all other assays above

C1CCC2=NCCCN2CC1
inactive: [14] | [3] | [5] | [6] | [19] | [8] | [9] | [10] | [11] | [12] | [18]

CC(C)C(=O)OC(=O)C(C)C
not listed: [2] | [4] | [7] | [19] | [20]
inactive: all other assays above

CC(C)(C)C(=O)c1ccccc1
not listed: [3] | [6] | [7] | [11] | [16] | [17]
inactive: all other assays above

O=S(=O)(O)c1cc(O)c(O)c(S(=O)(=O)O)c1
not listed: [6] | [15] | [16] | [18] | [19] | [20]
inactive: all other assays above

CCCCCC(C)N (configuration not stated)
not listed: [2] | [4] | [6] | [7] | [17] | [19] | [20]
inactive: all other assays above

C=CCCCCCCCCC(=O)OCC
not listed: [2] | [4] | [11] | [19] | [20]
inactive: all other assays above

CCN1C=CN(C)C1C (configuration not stated)
not listed: [1] | [2] | [4] | [6] | [7] | [11] | [17] | [19]
inactive: all other assays above

Cc1nc2ccc(CN(C)c3ccc(C(=O)N[C@@H](CCC(=O)O)C(=O)O)s3)cc2c(=O)[nH]1
not listed: [2] | [17] | [19] | [20]
inactive: all other assays above

CCC(=O)OCc1ccccc1
not listed: [2] | [4] | [16] | [20]
inactive: all other assays above
